Rows were chosen to be rich in hits. Some 2.3% of all compounds tested hit in one or more screens of this group.
FUS yeast rescue: suppressors of FUS proteinopathy in yeast; S. cerevisiae FUS-expressing, growth rescue, OD600, 24 h; Potency, µM (highest dose often 76.6 µM), actives largely listed as activators; 390,000 compounds, 0.24% hits; AID 1347120;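 note: plate controls were DMSO vehicle for no effect and reference control for full effect; nearly all actives have a fitted effect of over 55% in size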
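Galactose (2%) drives FUS expression in yeast precultured in raffinose; seeding density OD 0.005. Test compounds incubated 24hr at 30C and 99% humidity before absorbance at 600 nm was measured.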
Abeta yeast res: A-beta toxicity reversal in yeast | yeast expressing A-beta42, growth rescue, OD600, 48 h; response scale: 0% DMSO, 100% iron-clioquinol control | Potency, µM (doses to about 46.1 µM), usual class: activators | 410,000 compounds, 0.063% hits | AID 1347071; note: nearly all actives have a fitted effect of over 55% in size
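Yeast A-beta toxicity model in growth medium with pinned compounds, 48 h at 30 C; growth read as absorbance at 600 nm. Normalized to FeCl3/clioquinol equimolar mix (positive) and DMSO (negative).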
uPA surface inh: blocks generation of uPA at the cell surface. cell surface uPA generation assay, qHTS. Potency, µM (highest dose often 38.3 µM), for inactives: at the highest dose activity change, negative = inhibition, hits mostly inhibitors. 330,000 compounds, 0.31% hits. AID 540303; active = well fitted inhibition curve with a large enough effect; inconclusive = small, poorly fitted or top-dose-only effect; inactive = no such curve, though single readings can be large or run the other way; tested in mouse RAW 264.7 cells; note: % is set by controls: 0 for no effect and ±100 for the full control effect; nearly all actives have a fitted effect of over 55% in size
Chronic BCR inh: chronic active BCR signaling inhibition | ABC-DLBCL IkBa-CBG/CBR reporter, luminescence ratio, 4 h | Potency, µM (top dose mostly 46.1 µM), for the others: at the highest dose activity change, negative = inhibition, usual class: inhibitors | 340,000 compounds, 0.05% hits | AID 493014; active = well fitted inhibition curve with a large enough effect in the signal ratio, with a control signal flat, not every such curve was filed as active; inconclusive = small, poorly fitted or top-dose-only effect, or effect the other way, or a change in a side signal; the % refers to the signal ratio;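 note: plate controls were basal doxycycline-induced cells for no effect and cells given 10 µM MG132 for full effect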
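Compounds up to 46 uM were incubated four hours with TMD8 cells whose green CBG68 luciferase is fused to IkappaBalpha; red CBR luminescence normalised the signal, and concentration-effect curves were fitted to fusion, red and ratio data.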
aSyn rescue: alpha-synuclein toxicity inhibition in yeast. 370,000 compounds, 0.14% hits. Yeast expressing alpha-synuclein, growth rescue, BacTiter-Glo, 24 h. Potency, µM (titrated, usually from 46.1 µM), without a hit: at the top dose growth rescue (activation), hits mostly activators; note: % of control where 0% means no effect; nearly all actives have a fitted effect of over 65% in size
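Readout is rescue of growth in alpha-synuclein-expressing yeast, so inhibitors of toxicity appear as activators. Growth after 24 hr at 30 deg C in galactose medium is quantified by luminescence.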
TDP43 rescue: inhibitors of TDP-43 toxicity in yeast; TDP-43 expressing yeast growth rescue, BacTiter-Glo, 24 h; Potency, µM (top dose mostly 46.1 µM), for inactives: at the highest dose growth rescue (activation), usual class: activators; 410,000 compounds, 1.8% hits; AID 652104; note: % of control where 0% means no effect; nearly all actives have a fitted effect of over 50% in size
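Cell-based yeast growth screen: TDP-43 expression induced in galactose, inoculum OD600=0.02 after raffinose pregrowth to mid-log. Read-out BacTiter-Glo luminescence at 24 hr, 30 deg C; inhibition of toxicity seen as signal increase.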
* marks the source's active call; other numbers are inactive results; i = inactive; ? = inconclusive; nt = no result shown; ! = repeats disagree. Unless noted, calls come from the whole dose curve; as a rule, active = well fitted curve in the direction sought with a large enough effect; inconclusive = small, poorly fitted or top-dose-only effect, or another doubt; inactive = no such curve, though single readings can be large; an effect the other way counts as inactive or inconclusive. Potency is the fitted concentration of half-maximal effect.

SMILES | FUS yeast rescue | Abeta yeast res | uPA surface inh | Chronic BCR inh | aSyn rescue | TDP43 rescue
N/C(Cc1ccc([N+](=O)[O-])cc1)=N\OC(=O)c1ccc([N+](=O)[O-])cc1 | nt | i | -5.3% | ? | 0.4% | 17.8µM*
COC1=CC(=O)c2nc(Cl)ccc2C1=O | i | i | nt | nt | ? | 12.6µM*
Cc1onc(-c2c(F)cccc2Cl)c1C(=O)OCc1cnc(Cl)s1 | i | i | -30.0% | ? | 24.0% | ?
N#Cc1nc(Cc2ccccc2)oc1NCc1cccnc1 | i | i | -3.1% | -12.3% | -1.3% | -2.9%
CC(C)N1CC2(CC(c3ccccc3F)=NO2)CN1C(=O)c1ccco1 (stereo unspecified) | i | i | nt | nt | 2.4% | 19.0%
Cc1c(C(=O)N2CCOCC2)sc2nc(-c3ccccc3)cn12 | nt | i | -1.4% | -0.1% | 0.8% | -5.7%
CCOC(=O)c1ccc(NC(=O)c2nc[nH]c2C(=O)N[C@@H](C)C(=O)OC(C)(C)C)cc1 | i | i | 6.9% | -0.8% | 5.6% | 28.2µM*
Cc1ccc2c(c1)-c1c(cnn1CC(=O)N1CCN(c3ccccc3F)CC1)CO2 | i | i | nt | nt | nt | 20µM*
CCCNC(=O)C1(C)CCCN(C(=O)C2(c3ccc(Cl)cc3)CCCC2)C1 (stereo unspecified) | i | i | nt | nt | 6.0% | 35.5µM*
Cc1ccc(Cn2ncc(Cl)c(Cl)c2=O)cc1 | nt | i | -13.1% | ? | 1.3% | ?
CCN1CCN(c2ccc(S(=O)(=O)N3CCOCC3)cc2NC(=O)C2CCC(C(C)(C)C)CC2)CC1 (stereo unspecified) | i | i | 4.47µM* | nt | 12.7% | 11.9%
Cc1onc(-c2ccccc2)c1C(=O)OCC(=O)N1CCC(C)CC1 | i | i | -3.2% | 5.4% | -1.6% | ?
C/C(=N\Nc1nc2c(s1)CCCC2)c1ccccc1 | ? | i | 4.4% | ? | 7.1% | 20µM*
CSc1nc(N2CCOCC2)c2c3c(sc2n1)CCCC3 | ? | i | -4.1% | -9.7% | 9.4% | 15.8µM*
COc1ccccc1-c1nnc(C2CCN(C(=O)c3cccc(Cl)c3)CC2)o1 | i | i | nt | nt | nt | 20µM*
Cc1cccc(N2CCN(C(=O)c3cccc(N4CCCC4=O)c3)CC2)c1C | i | i | -7.5% | -6.6% | 4.8% | 12.6µM*
CCOC(=O)C1=C(C)N=c2s/c(=C\c3ccc(OCC(=O)O)c(OC)c3)c(=O)n2C1c1ccc(OC)cc1 (stereo unspecified) | 35.5µM* | i | -0.8% | 0.9% | 0.7% | 7.9%
Cc1nnc(SCc2c(Cl)cccc2Cl)s1 | i | i | -1.1% | -1.7% | 9.3% | 15.8µM*
Cc1nc(N2CCN(C(c3ccccc3)c3ccccc3)CC2)nc2c1C(=O)CCC2 | nt | nt | nt | -2.4% | nt | nt
Cc1ccc(-c2nc(CS(=O)CC(=O)NCc3ccc(Cl)cc3)c(C)o2)cc1 (stereo unspecified) | i | i | -13.4% | ? | 20.2% | 0.0%
Cc1cccc2sc(NNC(=O)c3ccc(S(=O)(=O)N4CCCC(C)C4)cc3)nc12 (stereo unspecified) | ? | i | 8.91µM* | -5.2% | 11.1% | 5.62µM*
Cc1ccc(OCCC(=O)N2CCN(c3ccc(O)cc3)CC2)cc1 | i | i | -14.7% | -9.5% | 11.7% | -3.3%
CC(C)c1ccc(Nc2n[nH]c(=S)s2)cc1 | i | i | nt | nt | -0.9% | 14.1µM*
Cc1cc(Nc2nc(Cl)c(Cl)cc2Cl)n(-c2ccccc2)n1 | nt | i | ? | ? | 0.4% | 17.8µM*
O=c1[nH]c2cc3c(cc2cc1C(c1nnnn1Cc1ccccc1)N1CCN2CCCC2C1)OCCO3 (stereo unspecified) | 17.8µM* | i | 0.5% | 0.4% | 3.0% | -20.5%
SMILES | FUS yeast rescue | Abeta yeast res | uPA surface inh | Chronic BCR inh | aSyn rescue | TDP43 rescue
O=C(NNC(=S)Nc1ccc(Cl)c(Cl)c1)c1ccccn1 | i | i | ? | ? | 10µM* | 16.4%
O=C(N/C(=C/c1ccco1)C(=O)N1CCOCC1)c1ccc([N+](=O)[O-])cc1 | i | i | 7.3% | -1.4% | 0.2% | 7.4%
S=C(NCc1ccccc1)NCc1ccccc1Cl | i | 12.6µM* | -12.6% | 1.6% | 0.4% | ?
CCC(C(=O)NC(C)(C)C)n1c(-c2ccc(C)cc2)nc2ccccc21 (stereo unspecified) | i | i | nt | nt | 0.9% | 3.4%
O=C(CCl)Nc1ccc(S(=O)(=O)NC2=NCCCCC2)cc1 | nt | i | -0.1% | ? | -3.4% | -11.2%
CCc1ccc(CN(C)C(=O)CCc2nc3ccccc3n(-c3ccc(OC)cc3)c2=O)cc1 | ? | i | -6.5% | ? | 20.4% | 17.8µM*
CN(C)CCCN1CC(C(=O)O)CC1=O (stereo unspecified) | i | i | 1.5% | ? | -4.1% | -16.4%
O=C(c1ccc(CS(=O)c2ccccc2Cl)o1)N1CCCCCC1 (stereo unspecified) | i | i | 5.0% | 0.4% | -2.4% | -0.1%
CCOC(=O)c1c(N2C(=O)CC(Sc3ccccc3C(=O)O)C2=O)sc(C)c1C (stereo unspecified) | i | ? | 1.8% | ? | 8.6% | 14.1µM*
COc1cccc(-c2nc(CCl)cs2)c1 | i | i | -6.0% | 2.7% | -7.6% | 11.2µM*
Cc1cc(C(=O)CN2C(=O)C3CC=CCC3C2=O)c(C)n1-c1ccccc1 (stereo unspecified) | 31.6µM* | i | -11.6% | -0.3% | ? | -39.2%
Cc1ccccc1OCCCc1c(C)n[nH]c1C | i | i | 1.5% | ? | 8.0% | 20µM*
CC(C)(C)c1cc(NC(=O)COC(=O)c2ccc3c(=O)n4c(nc3c2)CCC4)n(-c2ccccc2)n1 | i | i | -2.8% | ? | 11.4% | 15.7%
COC(=O)c1cc(NS(=O)(=O)c2cccc(Cl)c2)ccc1N1CCOCC1 | i | i | -1.5% | -3.6% | 2.7% | 15.1%
CSc1nnc(NC(=O)c2nc(S(=O)(=O)Cc3ccccc3F)ncc2Cl)s1 | i | i | -3.2% | ? | 13.9% | 25.3%
O=C(O)C1CCCN1C(=O)Nc1ccc(F)cc1 (stereo unspecified) | i | i | 1.0% | 5.5% | -12.3% | -17.3%
COc1cccc(CNC(=O)Cn2cccc2C(=O)c2ccccc2)c1 | i | i | nt | nt | nt | 20.1%
N/C(=N\OC(=O)c1ccc2ccccc2c1)c1ccncc1 | i | i | -16.2% | -18.4% | 10.2% | 12.6µM*
